In the library only some 3.2% were active in any assay of this set; here they are far more common.
TbPYK inhibitor: qHTS of Trypanosoma Brucei Inhibitors; AID 624173, 2012; Potency, µM (highest dose often 76.8 µM), usual class: inhibitors; pyruvate kinase (Trypanosoma brucei), Q57TT1; TbPYK enzyme, Kinase-Glo Plus ATP luminescence, 45 min; 0.12% of 410,000 active; also: nearly all actives have a fitted effect of over 50% in size
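TbPYK + substrate in 50 mM TEA pH 7.2, 100 mM KCl, 10 mM MgCl2, 0.05% BSA, 0.01% Tween-20; cpd pinned; ADP 130 uM final; 45 min RT; Kinase-Glo Plus 10 min; luminescence endpoint.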
AMA1-RON2 inh: qHTS for Inhibitors of AMA1-RON; Towards Development of Antimalarial Drug Lead: Primary Screen; Potency, µM (series often up to 58.2 µM), usual class: inhibitors; 0.2% of 360,000 active; AID 720542, 2013; AlphaScreen AMA1-biotinylated RON2 peptide binding; also: nearly all actives have a fitted effect of over 45% in size
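AMA1 (3D7) with his tag at 25 nM final met compounds first, then biotinylated RON2 peptide at 25 nM; detection used donor plus acceptor beads, 10 µg/mL apiece, read by AlphaScreen after 30 min at room temperature.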
Sm TGR inh: qHTS Assay for the Inhibitors of Schistosoma Mansoni Peroxiredoxins; Schistosoma mansoni thioredoxin glutathione reductase (TGR), Q962Y6; purified TGR, DTNB reduction, TNB absorbance 405 nm; Potency, µM (series often up to 114 µM), hits mostly inhibitors; 3% of 360,000 active; also: nearly all actives have a fitted effect of over 60% in size
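First, TGR (20 nM dispensed) and NADPH were mixed with compound. Second, a 15 min room-temperature incubation followed. Third, further NADPH and then DTNB were added to start the reaction. Finally, TNB absorbance was monitored kinetically.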
LmPK inh: qHTS Assay for Inhibitors of Leishmania Mexicana Pyruvate Kinase (LmPK). Q27686. purified LmPK, Kinase-Glo ATP luminescence, 1 h. Potency, µM (series often up to 57.5 µM), most hits filed as inhibitors. 0.37% of 290,000 active
Target sequence (Q27686 whole entry, looked up): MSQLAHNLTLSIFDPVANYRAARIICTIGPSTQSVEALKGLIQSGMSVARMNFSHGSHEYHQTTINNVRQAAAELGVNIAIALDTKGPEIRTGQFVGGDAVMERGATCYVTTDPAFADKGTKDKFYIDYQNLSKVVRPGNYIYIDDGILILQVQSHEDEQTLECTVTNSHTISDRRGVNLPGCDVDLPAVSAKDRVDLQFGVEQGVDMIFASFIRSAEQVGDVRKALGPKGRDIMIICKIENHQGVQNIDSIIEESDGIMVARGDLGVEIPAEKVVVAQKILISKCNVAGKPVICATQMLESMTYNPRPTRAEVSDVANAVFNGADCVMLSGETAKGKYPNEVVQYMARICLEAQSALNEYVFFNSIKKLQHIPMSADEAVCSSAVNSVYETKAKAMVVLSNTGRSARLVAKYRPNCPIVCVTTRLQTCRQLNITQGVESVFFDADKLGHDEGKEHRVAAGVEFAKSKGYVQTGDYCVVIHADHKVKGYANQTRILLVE
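Pyruvate kinase activity monitored as ATP production (luciferase luminescence). Conditions: 0.1 nM enzyme, 0.5 mM PEP, 0.1 mM ADP, 1 h, RT; normalized against uninhibited and no-enzyme wells.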
RE007 growth inh: qHTS Assay for Inhibitors of the HIV-1 protein Vpr | S. pombe RE007 Vpr strain, BacTiter-Glo ATP luminescence, 24 h | Potency, µM (top dose mostly 92.2 µM), actives largely listed as inhibitors | 0.21% of 360,000 active; active = well fitted falling curve with a large enough effect; inconclusive = small, poorly fitted or top-dose-only effect; inactive = no such curve, though single readings can be large or run the other way; also: nearly all actives have a fitted effect of over 50% in size
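Fission yeast strain RE007, carrying one chromosomally integrated HIV-1 vpr copy, was seeded at OD 0.01 in PMG+AL medium with 23 nL pinned compound. After 24 h at 30 °C and 99% humidity, viability was read by BacTiter-Glo luminescence.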
Each line names hits and unclear results; the compound was inactive in the other large screens. Unless noted, calls follow the shape of the dose curve; as a rule, active = well fitted curve in the direction sought with a large enough effect; inconclusive = small, poorly fitted or top-dose-only effect, or another doubt; inactive = no such curve, though single readings can be large; an effect the other way counts as inactive or inconclusive.

COc1ccc(CCNC(=O)C2CCCN(S(=O)(=O)c3ccc(F)cc3)C2)cc1 (centres undefined)	Sm TGR inh 89µM
Oc1c(C(c2ccccn2)N2CCCCC2)cc(Cl)c2cccnc12 (centres undefined)	Sm TGR inh 3.5µM, RE007 growth inh inconclusive
COc1ccc(NC(=O)Cn2c(=O)n(Cc3ccco3)c(=O)c3sc4ccccc4c32)cc1Cl	none (no result: AMA1-RON2 inh, LmPK inh, RE007 growth inh)
O=C(Nc1ccc2c(c1)OCO2)c1ccccn1	Sm TGR inh inconclusive (no result: LmPK inh)
Cc1ccc(-c2nn(CCC#N)cc2C=C(C#N)C#N)cc1	Sm TGR inh 8.9µM
O=C(COC(=O)c1ccccc1Oc1ccccc1)NCc1ccco1	Sm TGR inh 16µM
C=CCNc1nnc(SC2CC(=O)N(c3ccc(OC)cc3)C2=O)s1 (centres undefined)	Sm TGR inh 2.82µM, RE007 growth inh inconclusive
CCOc1ccc(CCNC(=O)Cn2nnc(-c3ccc(C(F)(F)F)cc3)n2)cc1OCC	none (no result: AMA1-RON2 inh, LmPK inh, RE007 growth inh)
COc1ccc(S(=O)(=O)N2CCCN(CC(=O)Nc3ccccc3F)CC2)cc1	none
CC(C#Cc1c([C@@H](C)Oc2ccccc2)nnn1Cc1ccccc1)Oc1ccccc1 (some centres undefined)	Sm TGR inh 7.9µM
COC(=O)c1cccc(-n2c(CCC(=O)O)ccc2-c2cccs2)c1	Sm TGR inh 3.5µM
CCCNC(=O)CS(=O)Cc1nc(-c2ccccc2C)oc1C (centres undefined)	Sm TGR inh 50.1µM
CCOC(=O)C1(N(CC)CC)Sc2cc(C)ccc2NC1=O (centres undefined)	none
Cc1ccc(C(=O)Nc2nnc(-c3ccco3)o2)cc1	LmPK inh inconclusive
Cc1ccccc1NC(=O)Cn1c(=O)n(CCC(=O)NCc2ccc3c(c2)OCO3)c(=O)c2sccc21	none (no result: AMA1-RON2 inh, LmPK inh, RE007 growth inh)
CCCCCCCC/C=C\CCCCCCCCN	none (no result: AMA1-RON2 inh, Sm TGR inh, LmPK inh, RE007 growth inh)
Cc1ccccc1N(Cc1cc(=O)[nH]c2ccccc12)C(=O)C(C)C	none
CN(CC(=O)Nc1ccc(N2CCOCC2)cc1)CC(=O)Nc1ccc(N2CCOCC2)cc1	none
Cc1cc(NCc2ccccn2)n2ncc(-c3ccccc3)c2n1	RE007 growth inh inconclusive
CC(C)(C)c1ccc(-c2nn(CCC#N)cc2/C=N/O)cc1	none
COC(=O)c1cc(OC)c(OC)cc1NC(=S)NC(=O)c1ccco1	Sm TGR inh 11µM
O=C1NS(=O)c2cc([N+](=O)[O-])cc([N+](=O)[O-])c21 (centres undefined)	none (no result: Sm TGR inh)
Cc1cccc(C)c1OCC(=O)N/N=C/C=C/c1ccco1	Sm TGR inh 15.8µM
Cc1ccc(Cn2c(C)c(CNCCCc3ccccc3)c(C(=O)O)c2C)cc1	none (no result: AMA1-RON2 inh, LmPK inh, RE007 growth inh)
Cc1ccc(OCC(=O)N/N=C/C=C/c2ccco2)c(Br)c1	Sm TGR inh 28.2µM
Cc1ccc(C(=O)Nc2nnc(SCc3cc(=O)c4c(C)ccc(C)c4[nH]3)s2)cc1	none (no result: AMA1-RON2 inh, LmPK inh, RE007 growth inh)
NS(=O)(=O)c1ccc(NC(=O)COC(=O)c2ccc([N+](=O)[O-])s2)cc1	Sm TGR inh 25.1µM
O=C1[O][Sb-]23[O]C(=O)C([O]2)C2[O][Sb-]4([O]C(=O)C([O]4)C1[O]3)[O]C2=O	none (no result: AMA1-RON2 inh, Sm TGR inh, LmPK inh, RE007 growth inh)
COC(=O)C1C2C=CC3(CN(Cc4ccco4)C(=O)C13)O2 (centres undefined)	Sm TGR inh 28µM
CCOC(=O)C1C2C=CC3(CN(Cc4ccco4)C(=O)C13)O2 (centres undefined)	Sm TGR inh 32µM
Nc1c(C(=O)Nc2ccc(Br)cc2)sc2nc(-c3ccco3)ccc12	Sm TGR inh 0.79µM
O=C(CCl)N(Cc1cc(=O)[nH]c2ccccc12)c1ccccc1	Sm TGR inh 3.5µM (no result: RE007 growth inh)
Cn1cc(S(C)=O)c(=O)c2ccc(F)cc21 (centres undefined)	none (no result: AMA1-RON2 inh, Sm TGR inh, LmPK inh, RE007 growth inh)
COc1ccc(OC)c(C2CC(=O)N3CN(c4ccccc4F)CSC3=C2C#N)c1 (centres undefined)	TbPYK inhibitor inconclusive, Sm TGR inh 16µM
Cc1ccccc1-n1nc2c(c1NC(=O)CCCl)CSC2	Sm TGR inh 18µM
Cc1cccc(NC(=O)CNC(=O)Cn2ncc(Cl)c(Cl)c2=O)c1C	none (no result: Sm TGR inh, LmPK inh)
COc1ccc(S(=O)(=O)N2CCN(C)CC2)cc1	none
COc1ccc(CN2CCN(C3CCSCC3)CC2CCO)c(C)c1C (centres undefined)	Sm TGR inh 35µM
O=C(/C=C\Nc1ccc2c(c1)OCO2)c1cccs1	TbPYK inhibitor inconclusive, AMA1-RON2 inh inconclusive, LmPK inh 11µM, RE007 growth inh inconclusive
O=[N+]([O-])c1cc([N+](=O)[O-])c2ccccc2c1	none (no result: AMA1-RON2 inh, Sm TGR inh, LmPK inh, RE007 growth inh)
CC1(OC(=O)C2CCCC2)C(=O)C=C2C=C(c3ccsc3)N(Cc3ccco3)C=C2C1=O (centres undefined)	Sm TGR inh 25µM
COc1ccc(S(=O)(=O)N2CCCC(C(=O)NCc3ccc(F)cc3)C2)cc1 (centres undefined)	none
CC(=O)Oc1cc(C(=O)OCC(=O)N2CCc3ccccc3C2)cc(OC(C)=O)c1OC(C)=O	AMA1-RON2 inh 0.32µM (no result: Sm TGR inh, LmPK inh)
COc1cc2c(cc1OC)C1O[C@](c3ccsc3)(C2)Oc2cc(-c3ccccc3)oc(=O)c21	Sm TGR inh 7.1µM (no result: TbPYK inhibitor, AMA1-RON2 inh, RE007 growth inh)
CCOC(=O)c1c(NC(=O)CSc2nnc(C)s2)sc2c1CCN(C)C2	Sm TGR inh 32µM
COCCn1c(SCC(=O)N2CCCc3ccccc32)nnc1-c1ccoc1C	Sm TGR inh 40µM
Cc1ccc(-n2nc3c(c2NC(=O)c2ccc(Br)o2)CSC3)c(C)c1	Sm TGR inh inconclusive
COc1ccc(N2C(=O)CC(Sc3nc4ccccc4s3)C2=O)cc1 (centres undefined)	Sm TGR inh 22.4µM
O=C(Cn1ncc(Cl)c(Cl)c1=O)NC1CCS(=O)(=O)C1 (centres undefined)	Sm TGR inh 6.3µM
Cc1ccc(N2C(=O)CSCC2=O)cc1	none
CCOC(=O)c1c(-n2c(C)cc(C=C3C(=O)NC(=S)NC3=O)c2C)sc2c1CCCC2	TbPYK inhibitor inconclusive, Sm TGR inh 11.2µM
CN(C)c1ccc(Cc2ccc(N(C)C)cc2)cc1	AMA1-RON2 inh 14.1µM, RE007 growth inh inconclusive (no result: Sm TGR inh, LmPK inh)
CCOc1cccc(N2C(=O)CC(N3CCN(c4nc5ccccc5s4)CC3)C2=O)c1 (centres undefined)	Sm TGR inh inconclusive
N#C/C(=C/c1ccc(Br)o1)C(N)=O	none
COc1ccc(N2C(=O)CC(Sc3nccc(C)n3)C2=O)cc1 (centres undefined)	none
O=C(Nc1nnc(-c2ccco2)o1)c1ccc([N+](=O)[O-])s1	Sm TGR inh 28µM
